The supplement of paper PMC3334620
Whole data set: some 33,000 sequences, median “E-score (-0.5 to 0.5)” near -0.012, cut for the highest 2% near 0.27. The sample holds the highest values, similar sequences and a random draw of the others, so the mix is not that of the screen.

What follows are sequences tested against T1, Vhr1 (UniProt P40522) (assay: PBM E-score (8-mer binding enrichment) (E-score (-0.5 to 0.5)); higher = stronger / more preferred TF binding). Conditions: protein concentration: 200 nM; construct: GST-full length.
T1 sequence: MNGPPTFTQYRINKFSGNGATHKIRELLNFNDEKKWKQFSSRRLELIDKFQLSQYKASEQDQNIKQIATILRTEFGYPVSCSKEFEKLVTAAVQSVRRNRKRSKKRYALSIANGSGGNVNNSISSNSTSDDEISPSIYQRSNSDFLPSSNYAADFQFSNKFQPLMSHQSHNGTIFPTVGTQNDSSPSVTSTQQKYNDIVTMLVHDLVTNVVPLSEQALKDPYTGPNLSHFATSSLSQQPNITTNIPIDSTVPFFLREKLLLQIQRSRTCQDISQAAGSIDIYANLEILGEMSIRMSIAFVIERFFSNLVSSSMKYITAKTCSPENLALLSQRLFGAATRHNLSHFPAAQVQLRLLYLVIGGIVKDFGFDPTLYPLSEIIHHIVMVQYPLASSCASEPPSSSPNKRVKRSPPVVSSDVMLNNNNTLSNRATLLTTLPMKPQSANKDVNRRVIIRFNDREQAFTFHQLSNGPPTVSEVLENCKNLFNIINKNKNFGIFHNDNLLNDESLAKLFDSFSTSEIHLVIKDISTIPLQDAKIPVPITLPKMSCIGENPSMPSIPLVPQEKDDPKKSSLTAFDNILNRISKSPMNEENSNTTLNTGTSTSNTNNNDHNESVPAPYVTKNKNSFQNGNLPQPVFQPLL
Description: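 Universal 'all 10-mer' protein binding microarrays (Agilent AMADID 015681) probed with GST-tagged S. cerevisiae TFs (full-length or DBD) made by in vitro transcription/translation (PURExpress), about 100-200 nM. Bound TF was detected with fluorescent anti-GST. Each ungapped 8-mer (which stands for itself and its reverse complement) is scored by the PBM enrichment score (E-score), a modified Wilcoxon-Mann-Whitney statistic from -0.5 to +0.5, computed with the Universal PBM Analysis Suite. Scale: above 0.35 generally sequence-specific binding.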

In order of rising “PBM E-score” value:
1. AGGGCCAA  -0.299
2. AACTTTTG  -0.205
3. CTCCTCTA  -0.189
4. AGAACTGA  -0.183
5. CTTGAGGC  -0.174
6. CAAGGGCA  -0.168
7. CTCTAGCC  -0.167
8. GTTCTAAA  -0.164
9. GAGCGACC  -0.162
10. ATGAAGTG  -0.149
11. AGAGAAGA  -0.148
12. ACGTCCAG  -0.147
13. ACGTTCGC  -0.141
14. GGCAAGAC  -0.138
15. AGAGCGCC  -0.134
16. AGCTGACG  -0.12
17. ACCTGACG  -0.0943
18. AGGGGTGA  -0.0936
19. ACGGGTCA  -0.077
20. TAACAGAA  -0.069
21. TGGTCTAA  -0.0689
22. ATAGGGGC  -0.0513
23. GCTGCCAA  -0.0372
24. CGGGAGAC  -0.0366
25. CCTGATGC  -0.0265
26. CGGCTAAC  -0.0152
27. AGCACCAG  -0.0111
28. ACTGATTG  -0.00926
29. CAAGCGTG  -0.00913
30. GGGCTTAC  -0.00595
31. CCTCACCA  -0.00516
32. ACTGGGTA  -0.00457
33. GCGGGTCC  -0.00354
34. AAGCCTCG  0.00094
35. CGGGAGTA  0.00502
36. GCCGTCTA  0.00852
37. CCATTCAA  0.0103
38. AAATAATT  0.0111
39. GAGCACTA  0.0167
40. CGAATAAG  0.0236
41. GTAGGGTA  0.0298
42. AGTCTGCC  0.0302
43. ATGCCAGG  0.0307
44. AACATCGG  0.0341
45. CCTCACCC  0.0394
46. CTTGAGTA  0.0408
47. GGTGCTGA  0.042
48. AGGGAGTG  0.042
49. CAACCATC  0.0512
50. GAGCGAAA  0.0518
51. ACTCTACA  0.0564
52. CCGAGTAA  0.0614
53. GCTATATA  0.0669
54. CAGATTCG  0.069
55. AGTCCCCG  0.0704
56. AAACCATA  0.0822
57. TCTCACCA  0.0878
58. CCAGGGAG  0.09
59. TACCAAGA  0.0906
60. ATTCGATG  0.0921
61. AATGATGC  0.0924
62. CGCGTACG  0.0931
63. AGTATATC  0.0944
64. CAGAATGA  0.0955
65. ACCTGACC  0.11
66. AATACAGG  0.111
67. ATTGAGAA  0.113
68. CCTCACCG  0.113
69. AGGGAGTA  0.113
70. AGCTGACC  0.116
71. ACGGGTGA  0.117
72. GGGGGTGA  0.132
73. CGCACCAA  0.143
74. CCGAGTCC  0.144
75. GTTGAGTA  0.147
76. ACTGATTA  0.147
77. CCTGATTA  0.158
78. CGCACGCC  0.167
79. ATCATATG  0.174
80. ATTGAGAC  0.18
81. ACTATATC  0.198
82. GCGAGTAA  0.2
83. ATTGAGTG  0.202
84. CTCATATC  0.203
85. GCGAGTCC  0.22
86. AGTATATG  0.239
87. ACTCACCT  0.244
88. ACCACAAC  0.258
89. GCTCACCC  0.265
90. AAACCATC  0.273
91. ACTATATA  0.274
92. ACTGATTC  0.283
93. GCGGGTGA  0.293
94. ATCATATC  0.3
95. CGCACCAG  0.302
96. ATTGAGTA  0.308
97. GCGGGTCA  0.308
98. ACTCACCG  0.309
99. AGTATATA  0.33
100. CTTGAGTC  0.333
101. AGGGAGTC  0.343
102. CCTGATTC  0.367
103. ACCTGACT  0.374
104. ACTCACCA  0.378
105. CGGGAGTC  0.386
106. ATTGAGTC  0.387
107. ACTCACCC  0.391
108. AGCTGACT  0.413
109. CCGAGTCA  0.451
110. GCGAGTCA  0.455
